Records with an inconclusive call do not appear. Entries that show only a call come without a potency. Calls of active or inactive are those of the source. Unless noted, calls follow the shape of the full dose curve.
Tests used:
[1] = Natriuretic polypeptide receptor (hNpr1) antagonism - Pilot counterscreen GloSensor control cell line (AID 1347045); also: potency is read from the fitted curve at half-maximal effect
Outline: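 HEK293 cGMP GloSensor cells preloaded 2 h with 2% GloSensor reagent, then compound 30 min before baseline luminescence read. Stimulated with 50 uM sodium nitroprusside, 20 min at room temperature, then read again; counterscreen for Npr1 antagonism.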

[2] = biological target: Atrial natriuretic peptide receptor 1 (Homo sapiens) (UniProt P16066); test: Natriuretic polypeptide receptor (hNpr1) antagonism - Pilot screen (AID 1347049);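 also: agonist-evoked cGMP luminescence read 20 min after hNppA addition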; also: potency is read from the fitted curve at half-maximal effect
Chain of Atrial natriuretic peptide receptor 1 (Homo sapiens) (P16066 whole entry, looked up): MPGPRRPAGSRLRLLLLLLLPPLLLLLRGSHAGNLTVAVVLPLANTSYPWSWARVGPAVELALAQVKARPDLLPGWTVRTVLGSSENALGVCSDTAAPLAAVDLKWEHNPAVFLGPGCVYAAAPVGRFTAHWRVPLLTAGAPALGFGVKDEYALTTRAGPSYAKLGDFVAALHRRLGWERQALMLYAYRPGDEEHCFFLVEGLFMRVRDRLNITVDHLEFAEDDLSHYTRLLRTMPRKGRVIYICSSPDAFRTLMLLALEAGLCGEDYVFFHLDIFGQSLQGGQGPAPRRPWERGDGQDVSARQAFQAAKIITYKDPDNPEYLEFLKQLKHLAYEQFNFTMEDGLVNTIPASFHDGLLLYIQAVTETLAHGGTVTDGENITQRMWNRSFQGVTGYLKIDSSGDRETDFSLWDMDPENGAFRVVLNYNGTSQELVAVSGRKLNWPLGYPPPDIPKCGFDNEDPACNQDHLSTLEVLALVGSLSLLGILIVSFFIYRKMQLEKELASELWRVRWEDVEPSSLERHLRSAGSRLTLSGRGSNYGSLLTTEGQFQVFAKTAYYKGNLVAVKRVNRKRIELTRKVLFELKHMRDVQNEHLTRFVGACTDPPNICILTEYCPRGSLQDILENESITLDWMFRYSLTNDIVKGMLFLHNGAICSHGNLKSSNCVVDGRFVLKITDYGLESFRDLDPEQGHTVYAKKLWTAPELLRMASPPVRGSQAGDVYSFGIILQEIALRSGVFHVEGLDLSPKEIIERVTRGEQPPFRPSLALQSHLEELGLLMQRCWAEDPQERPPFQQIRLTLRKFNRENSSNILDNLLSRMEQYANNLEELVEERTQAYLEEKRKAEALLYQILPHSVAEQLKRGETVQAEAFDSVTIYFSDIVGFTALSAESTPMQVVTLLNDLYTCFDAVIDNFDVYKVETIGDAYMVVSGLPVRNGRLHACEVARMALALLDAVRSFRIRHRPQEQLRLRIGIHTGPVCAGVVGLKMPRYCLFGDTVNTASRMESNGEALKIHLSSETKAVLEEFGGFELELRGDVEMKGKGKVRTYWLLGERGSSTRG
Outline: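 HEK293 cells co-expressing hNpr1 and the GloSensor pGS-40F cGMP luciferase sensor were preloaded with 2% GloSensor reagent for 2 h. Compounds were added for 30 min at room temperature, then cells were stimulated with 0.1 nM hNppA for 20 min before luminescence readout.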

[3] = biological target: Atrial natriuretic peptide receptor 2 (Homo sapiens) (UniProt P20594); test: Natriuretic polypeptide receptor (hNpr2) antagonism - Pilot subtype selectivity assay (AID 1347050); also: potency is read from the fitted curve at half-maximal effect
Chain of Atrial natriuretic peptide receptor 2 (Homo sapiens) (P20594 whole entry, looked up): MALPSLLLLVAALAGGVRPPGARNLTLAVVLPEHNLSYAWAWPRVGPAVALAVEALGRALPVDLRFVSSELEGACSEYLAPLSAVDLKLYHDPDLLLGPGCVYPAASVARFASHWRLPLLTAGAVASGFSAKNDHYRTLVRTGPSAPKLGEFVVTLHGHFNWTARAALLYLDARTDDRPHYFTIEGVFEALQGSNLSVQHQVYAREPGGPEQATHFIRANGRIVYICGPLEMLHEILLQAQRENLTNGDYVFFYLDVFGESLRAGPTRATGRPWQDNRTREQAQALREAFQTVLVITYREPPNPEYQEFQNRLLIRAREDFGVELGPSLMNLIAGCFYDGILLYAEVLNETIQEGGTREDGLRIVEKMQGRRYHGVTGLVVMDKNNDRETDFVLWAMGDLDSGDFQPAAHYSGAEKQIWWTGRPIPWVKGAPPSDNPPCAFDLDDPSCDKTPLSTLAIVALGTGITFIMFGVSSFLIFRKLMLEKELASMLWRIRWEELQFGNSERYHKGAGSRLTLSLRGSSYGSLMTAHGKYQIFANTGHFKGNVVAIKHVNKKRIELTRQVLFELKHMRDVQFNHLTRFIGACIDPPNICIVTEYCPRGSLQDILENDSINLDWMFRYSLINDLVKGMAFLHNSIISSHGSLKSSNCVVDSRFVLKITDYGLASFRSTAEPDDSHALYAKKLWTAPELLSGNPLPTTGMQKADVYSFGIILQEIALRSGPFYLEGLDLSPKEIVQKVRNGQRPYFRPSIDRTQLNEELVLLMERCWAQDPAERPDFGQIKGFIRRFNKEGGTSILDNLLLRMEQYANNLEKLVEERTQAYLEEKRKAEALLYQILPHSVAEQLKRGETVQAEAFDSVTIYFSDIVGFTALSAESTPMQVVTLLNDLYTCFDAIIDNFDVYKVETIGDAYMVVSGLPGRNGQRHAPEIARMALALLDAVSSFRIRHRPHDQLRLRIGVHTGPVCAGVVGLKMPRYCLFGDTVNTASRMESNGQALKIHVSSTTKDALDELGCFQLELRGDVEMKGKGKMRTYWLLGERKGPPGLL
Outline: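 cGMP-sensor HEK293/hNpr2 cells; 2% GloSensor reagent 2 h RT; compounds 30 min; baseline luminescence read; 1 nM hNppC agonist 20 min RT; final luminescence read by CCD camera. Antagonism = reduced post-agonist signal.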

[4] = NS1 protein of Zika virus - qHTS assay to identify small molecule inhibitors in human HEK 293 cells (AID 1347053; active = well fitted curve in the direction sought with a large enough effect; an effect the other way counts as inactive or inconclusive; also: series mostly up to about 46 µM; nearly all actives have a fitted effect of over 55% in size)
Outline: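 Following 20 h seeding, HEK 293 cells took compound, then 1 h later ZIKV MR766 (MOI = 0.5). Incubation ran 24 h at 37 C before TR-FRET detection of NS1; a drop in signal indicates inhibition.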

[5] = biological target: T1, Tyrosine-protein phosphatase non-receptor type substrate 1 (Homo sapiens) + Leukocyte surface antigen CD47 (Homo sapiens) (UniProt P78324+Q08722); test: CD47-SIRPalpha protein protein interaction - LANCE assay qHTS validation (AID 1347057; active = well fitted curve in the direction sought with a large enough effect in the signal ratio, with a control signal flat, not every such curve was filed as active; the % refers to the signal ratio; also: series mostly up to about 38 µM)
T1 sequence (P78324 whole entry, looked up): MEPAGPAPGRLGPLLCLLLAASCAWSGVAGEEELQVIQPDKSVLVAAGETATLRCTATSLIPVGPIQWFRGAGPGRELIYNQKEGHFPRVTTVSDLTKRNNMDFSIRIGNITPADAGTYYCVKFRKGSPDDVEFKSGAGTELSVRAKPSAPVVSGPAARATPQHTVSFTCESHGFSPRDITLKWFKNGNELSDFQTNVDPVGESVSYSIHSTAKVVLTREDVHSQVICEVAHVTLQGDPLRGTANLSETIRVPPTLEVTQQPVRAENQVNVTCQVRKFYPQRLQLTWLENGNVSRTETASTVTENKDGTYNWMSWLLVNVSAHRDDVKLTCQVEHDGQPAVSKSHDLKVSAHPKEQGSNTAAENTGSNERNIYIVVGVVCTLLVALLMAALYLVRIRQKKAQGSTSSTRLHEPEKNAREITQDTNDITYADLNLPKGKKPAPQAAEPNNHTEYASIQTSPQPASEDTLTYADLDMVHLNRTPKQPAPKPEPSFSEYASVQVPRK
T1 sequence (Q08722 whole entry, looked up): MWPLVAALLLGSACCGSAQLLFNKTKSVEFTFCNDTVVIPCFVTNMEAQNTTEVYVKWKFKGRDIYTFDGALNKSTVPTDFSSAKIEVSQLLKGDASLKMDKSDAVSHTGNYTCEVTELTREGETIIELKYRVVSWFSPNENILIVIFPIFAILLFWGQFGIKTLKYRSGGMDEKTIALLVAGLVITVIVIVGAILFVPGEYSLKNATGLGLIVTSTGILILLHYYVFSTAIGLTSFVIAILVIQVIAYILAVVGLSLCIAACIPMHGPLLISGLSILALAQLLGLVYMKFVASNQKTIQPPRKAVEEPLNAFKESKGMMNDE
Outline: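 First, His-tagged CD47 and Eu-labelled anti-His antibody met the compound for 30 min; next, site-specifically biotinylated SIRPalpha was added for 30 min; finally streptavidin-APC was added before reading the TR-FRET ratio.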

[6] = biological target: T1, Tyrosine-protein phosphatase non-receptor type substrate 1 (Homo sapiens) + Leukocyte surface antigen CD47 (Homo sapiens); test: CD47-SIRPalpha protein protein interaction - Alpha assay qHTS validation (AID 1347059; active = well fitted curve in the direction sought with a large enough effect; an effect the other way counts as inactive or inconclusive;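 also: bead proximity luminescence from CD47 binding SIRPalpha after compound preincubation with SIRPalpha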; also: potency is read from the fitted curve at half-maximal effect)
Outline: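 Soluble extracellular domains: Avi-tag biotinylated SIRPalpha (25 nM) preincubated 30 min RT with compound, then 6His-CD47 (12.5 nM) 30 min; Ni-NTA acceptor and streptavidin donor beads (10 ug/mL) 30 min, AlphaScreen read. PBS pH 7.4, 0.05% IGEPAL.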

[7] = biological target: Parathyroid hormone/parathyroid hormone-related peptide receptor (Homo sapiens) (UniProt Q03431); test: qHTS for PTHR1 Agonists: Optimization Screen against the NCGC LOPAC library (AID 1347079; active = well fitted curve in the direction sought with a large enough effect; an effect the other way counts as inactive or inconclusive;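 also: GloSensor cAMP luminescence in HEK-293 GP2 cells expressing human PTHR1 with IBMX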)
Chain of Parathyroid hormone/parathyroid hormone-related peptide receptor (Homo sapiens) (Q03431 whole entry, looked up): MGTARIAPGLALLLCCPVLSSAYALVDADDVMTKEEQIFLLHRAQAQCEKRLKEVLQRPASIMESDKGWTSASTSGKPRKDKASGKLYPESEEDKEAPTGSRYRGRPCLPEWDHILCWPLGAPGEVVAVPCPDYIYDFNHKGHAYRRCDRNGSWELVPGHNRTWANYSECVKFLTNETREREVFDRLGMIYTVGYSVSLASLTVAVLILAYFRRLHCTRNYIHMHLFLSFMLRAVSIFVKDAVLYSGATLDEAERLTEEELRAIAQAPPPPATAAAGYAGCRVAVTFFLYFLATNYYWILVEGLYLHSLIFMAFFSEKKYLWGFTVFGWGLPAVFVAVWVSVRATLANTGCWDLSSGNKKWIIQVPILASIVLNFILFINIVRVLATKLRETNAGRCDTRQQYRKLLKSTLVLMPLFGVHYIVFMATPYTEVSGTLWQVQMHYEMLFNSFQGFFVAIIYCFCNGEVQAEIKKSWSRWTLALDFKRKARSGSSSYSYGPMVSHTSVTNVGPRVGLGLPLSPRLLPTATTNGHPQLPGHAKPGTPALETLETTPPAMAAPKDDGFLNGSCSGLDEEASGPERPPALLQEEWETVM
Outline: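 Agonist readout: GloSensor cAMP luminescence, read after 15 min at room temperature. HEK-293-derived GP2 line carries PTHR1; compounds tested as a titration for 1 hr at 37C in presence of IBMX. M-PTH (1-15) served as control.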

[8] = qHTS for Inhibitors of the Functional Ribonucleoprotein Complex (vRNP) of Lassa (LASV) Arenavirus: LASV Primary Screen - GLuc reporter signal (AID 1347082; calls by dose curve; tested in HEK293 reporter line; also: series mostly up to about 57 µM; nearly all actives have a fitted effect of over 60% in size)
[9] = qHTS for Inhibitors of the Functional Ribonucleoprotein Complex (vRNP) of Lassa (LASV) Arenavirus: Viability assay - alamar blue signal for LASV Primary Screen (AID 1347083; calls by dose curve; tested in HEK293 reporter line; also: series mostly up to about 57 µM; nearly all actives have a fitted effect of over 80% in size)
[10] = qHTS for Inhibitors of the Functional Ribonucleoprotein Complex (vRNP) of Lymphocytic Choriomeningitis Arenaviruses (LCMV): Viability assay - alamar blue signal for LCMV Primary Screen (AID 1347085; calls by dose curve; tested in HEK293 reporter line; also: series mostly up to about 57 µM; nearly all actives have a fitted effect of over 80% in size)
[11] = biological target: Nucleoprotein (Lymphocytic choriomeningitis virus (strain Armstrong)) (UniProt P09992); test: qHTS for Inhibitors of the Functional Ribonucleoprotein Complex (vRNP) of Lymphocytic Choriomeningitis Arenaviruses (LCMV): LCMV Primary Screen - GLuc reporter signal (AID 1347086); also: series mostly up to about 57 µM; nearly all actives have a fitted effect of over 70% in size
Chain of Nucleoprotein (Lymphocytic choriomeningitis virus (strain Armstrong)) (P09992 whole entry, looked up): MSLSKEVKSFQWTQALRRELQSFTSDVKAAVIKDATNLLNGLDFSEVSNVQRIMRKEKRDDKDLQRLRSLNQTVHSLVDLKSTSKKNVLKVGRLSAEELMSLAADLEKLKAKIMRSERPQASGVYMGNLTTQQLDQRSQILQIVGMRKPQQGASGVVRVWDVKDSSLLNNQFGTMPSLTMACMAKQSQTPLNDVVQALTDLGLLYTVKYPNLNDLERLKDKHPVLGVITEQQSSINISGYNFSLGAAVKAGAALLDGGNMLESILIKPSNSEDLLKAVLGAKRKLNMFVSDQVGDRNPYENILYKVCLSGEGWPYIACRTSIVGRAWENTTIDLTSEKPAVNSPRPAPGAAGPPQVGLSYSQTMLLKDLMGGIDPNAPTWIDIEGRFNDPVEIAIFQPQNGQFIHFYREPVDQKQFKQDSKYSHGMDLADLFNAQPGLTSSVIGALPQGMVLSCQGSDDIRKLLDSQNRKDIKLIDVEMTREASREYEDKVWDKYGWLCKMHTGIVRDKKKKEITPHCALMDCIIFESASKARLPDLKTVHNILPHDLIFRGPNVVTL

[12] = qHTS of pediatric cancer cell lines to identify multiple opportunities for drug repurposing: Primary screen for TC32 cells (AID 1347089; active = well fitted curve in the direction sought with a large enough effect; an effect the other way counts as inactive or inconclusive; also: nearly all actives have a fitted effect of over 60% in size)
Outline: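 A viability screen of TC32 cells was run over 48 h, with primary MIPE doses spanning 0.78 nM–46 µM and NPC doses 0.59 nM–46 µM. ATP luminescence (CellTiter-Glo) served as the read-out.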

[13] = qHTS of pediatric cancer cell lines to identify multiple opportunities for drug repurposing: Primary screen for DAOY cells (AID 1347090; active = well fitted curve in the direction sought with a large enough effect; an effect the other way counts as inactive or inconclusive; also: nearly all actives have a fitted effect of over 55% in size; also: potency is read from the fitted curve at half-maximal effect)
Outline: (§1)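 Eight- or eleven-point concentration series, 48 h treatment at 37 degrees C in growth media; readout CellTiter-Glo luminescence. Potency and efficacy were taken from the concentration-response curves.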

[14] = qHTS of pediatric cancer cell lines to identify multiple opportunities for drug repurposing: Primary screen for SJ-GBM2 cells (AID 1347091; active = well fitted curve in the direction sought with a large enough effect; an effect the other way counts as inactive or inconclusive)
Outline: as §1

[15] = qHTS of pediatric cancer cell lines to identify multiple opportunities for drug repurposing: Primary screen for A673 cells (AID 1347092; active = well fitted curve in the direction sought with a large enough effect; an effect the other way counts as inactive or inconclusive; also: nearly all actives have a fitted effect of over 45% in size; also: potency is read from the fitted curve at half-maximal effect)
Outline: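 Titration-based qHTS on A673 cells: MIPE compounds spanned 11 points (0.78 nM to 46 µM final), NPC compounds 8 points (0.59 nM to 46 µM final). Viability after 48 h was measured by ATP luminescence.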

[16] = qHTS of pediatric cancer cell lines to identify multiple opportunities for drug repurposing: Primary screen for SK-N-MC cells (AID 1347093; active = well fitted curve in the direction sought with a large enough effect; an effect the other way counts as inactive or inconclusive; also: potency is read from the fitted curve at half-maximal effect)
Outline: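 Metabolically active cells were quantified by ATP-dependent luminescence (CellTiter-Glo, 15 min at room temperature) following 48 h treatment. Cells had been plated at 500-1,000 per well and settled for 5 h beforehand.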

[17] = qHTS of pediatric cancer cell lines to identify multiple opportunities for drug repurposing: Primary screen for BT-37 cells (AID 1347094; active = well fitted curve in the direction sought with a large enough effect; an effect the other way counts as inactive or inconclusive; also: potency is read from the fitted curve at half-maximal effect)
Outline: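 Following a 5-hour attachment period, cells at 500-1,000/well received compounds and were cultured for 48 hours. CellTiter-Glo was added and luminescence read to estimate viable, metabolically active cells.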

[18] = biological target: T1, Tyrosine-protein phosphatase non-receptor type substrate 1 (Homo sapiens) + Leukocyte surface antigen CD47 (Homo sapiens); test: CD47-SIRPalpha protein protein interaction - HTRF assay qHTS validation (AID 1347058; active = well fitted curve in the direction sought with a large enough effect in the signal ratio, not every such curve was filed as active; the % refers to the signal ratio; also: series mostly up to about 38 µM)
Outline: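 TR-FRET read (Ch1/Ch2 ratio) of soluble extracellular CD47 and Avi-biotinylated SIRPalpha domains in PBS pH 7.4 with 0.05% IGEPAL; 7-point compound titration. Sequential 30 min room-temperature steps; non-biotinylated SIRPalpha as control inhibitor.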

Compound	Potency [1]	Potency [2]	Potency [3]	Potency [4]	outcome [5]	Potency [6]	outcome [7]	Potency [8]	Potency [9]	Potency [10]	Potency [11]	Potency [12]	Potency [13]	Potency [14]	Potency [15]	Potency [16]	Potency [17]	outcome [18]
NC(=NCCC[C@H](N)C(=O)O)N[N+](=O)[O-]	inactive	inactive	inactive	inactive	inactive	inactive	inactive	inactive	inactive	inactive	inactive							
NCCc1c[nH]c2ccccc12	inactive	inactive	inactive	inactive	inactive	inactive	inactive	inactive	inactive	inactive	inactive							
O=C(O)[C@@H]1CCN1	inactive	inactive	inactive	inactive		inactive	inactive	inactive	inactive	inactive	inactive							
CC(=O)[C@H]1CCC2C3CC[C@H]4C[C@H](O)CC[C@]4(C)C3CC[C@@]21C (some centres not stated)	inactive	inactive	inactive	inactive		inactive	inactive	inactive	inactive	inactive	inactive							
CC1=C(C(=O)O)N2C(=O)[C@@H](N)[C@H]2SC1				inactive				inactive	inactive	inactive	inactive	inactive	inactive	inactive	inactive	inactive	inactive	
O=C(O)Cc1cnc[nH]1	inactive	inactive	inactive	inactive		inactive	inactive	inactive	inactive	inactive	inactive							inactive
COc1ccc2c(c[n+](C)c3c4cc5c(cc4ccc23)OCO5)c1OC	13.1 µM (active)	16.9 µM (active)	14.7 µM (active)			inactive	inactive				inactive		23.5 µM (active)		3.72 µM (active)	5.9 µM (active)	17.2 µM (active)	
CN[C@@H]1C[C@@H](c2ccc(Cl)c(Cl)c2)c2ccccc21	26.1 µM (active)	0.757 µM (active)	18.5 µM (active)			inactive	inactive											
O=C1CCCN1CC#CCN1CCCC1	inactive	inactive	inactive	inactive		inactive	inactive	inactive	inactive	inactive	inactive							
Cn1cnc(CCN)c1	inactive	inactive	inactive	inactive		inactive	inactive	inactive	inactive	inactive	inactive							
CNCCc1c[nH]c2ccc(O)cc12	inactive	inactive	inactive	inactive		inactive	inactive	inactive	inactive	inactive	inactive							
CN1C2CCC1CC(OC(=O)c1cc(Cl)cc(Cl)c1)C2 (configuration not stated)	inactive	inactive	inactive	inactive		inactive	inactive	inactive	inactive	inactive	inactive							
CNCCc1ccc(O)c(O)c1	inactive	inactive	inactive	inactive		inactive	inactive	inactive	inactive	inactive	inactive							
C[C@@H](N)Cc1cnc[nH]1	inactive	inactive	inactive	inactive		inactive	inactive	inactive	inactive	inactive	inactive							
NC1CCc2cc(O)c(O)cc2C1 (configuration not stated)	inactive	inactive	inactive	inactive		inactive	inactive	inactive	inactive	inactive	inactive							inactive
CCOP(=O)(NC(C)C)Oc1ccc(SC)c(C)c1 (configuration not stated)				inactive				inactive	inactive	inactive	inactive	inactive	inactive	inactive	inactive	inactive	inactive	
NCCc1c[nH]c2ccc(O)cc12	inactive	inactive	inactive	inactive		inactive	inactive	inactive	inactive	inactive	inactive							
O=C(O)CC[N+](=O)[O-]	inactive	inactive	inactive	inactive		inactive	inactive	inactive	inactive	inactive	inactive							

Compound	Potency [1]	Potency [2]	Potency [3]	Potency [4]	outcome [5]	Potency [6]	outcome [7]	Potency [8]	Potency [9]	Potency [10]	Potency [11]	Potency [12]	Potency [13]	Potency [14]	Potency [15]	Potency [16]	Potency [17]	outcome [18]
Cc1nccc2c1[nH]c1ccccc12	inactive	inactive	inactive	inactive	inactive	inactive	inactive	inactive	inactive	inactive	inactive							
C=CCN1CC[C@]23CCCCC2[C@H]1Cc1ccc(O)cc13 (some centres not stated)	inactive	inactive	inactive	inactive		inactive	inactive	inactive	inactive	inactive	inactive							
Clc1cnc(Oc2ccc(Oc3ncc(Cl)cc3Cl)cc2)c(Cl)c1	inactive	inactive	inactive	inactive		inactive	inactive	inactive	inactive	inactive	inactive							
CCCN(CCC)[C@@H]1CCc2ccc(O)cc2C1	inactive	inactive	inactive	inactive	inactive	inactive	inactive	inactive	inactive	inactive	inactive							
NC(N)=NOCCC(N)C(=O)O (configuration not stated)	inactive	inactive	inactive	inactive		inactive	inactive	inactive	inactive	inactive	inactive							
CS(=N)(=O)CC[C@H](N)C(=O)O (some centres not stated)	inactive	inactive	inactive	inactive		inactive	inactive	inactive	inactive	inactive	inactive							inactive
CCCCc1ccc(C(=O)O)nc1	inactive	inactive	inactive	inactive	inactive	16.5 µM (active)	inactive	inactive	inactive	inactive	inactive							
Fc1cc(Br)ccc1CBr				inactive				inactive	inactive	inactive	inactive	inactive	inactive	inactive	inactive	inactive	inactive	
O=C(Cc1ccc(Cl)c(Cl)c1)N1CCCCC1CN1CCCC1 (configuration not stated)	inactive	inactive	inactive	inactive		inactive	inactive	inactive	inactive	inactive	inactive							
CCC(=O)O[C@@H]1C=C2CCC3C(CCC4(C)C3CC[C@@H]4OC(=O)CC)C2CC1 (some centres not stated)				inactive				inactive	inactive	inactive	inactive	inactive	inactive	inactive	inactive	inactive	inactive	
CC(C)Oc1cccnc1N(C)C1CCN(Cc2ccccc2)CC1	inactive	inactive	inactive	inactive		inactive	inactive	inactive	inactive	inactive	inactive							
c1ccc2sc(C3(N4CCCCC4)CCCCC3)cc2c1	inactive	inactive	inactive	inactive		inactive	inactive	inactive	inactive	inactive	inactive							
C#CCOC(=O)C1=CCCN(C)C1	inactive	inactive	inactive	inactive		inactive	inactive	inactive	inactive	inactive	inactive							
CC(C)NC(C)Cc1ccc(I)cc1 (configuration not stated)	inactive		inactive	inactive	inactive	inactive	inactive	inactive	inactive	inactive	inactive							inactive
C[N+]1(C)C2CCC1CC(OC(=O)C(CO)c1ccccc1)C2 (configuration not stated)	inactive	inactive	inactive	inactive		inactive	inactive	inactive	inactive	inactive	inactive							
C[C@@H]1O[C@H](C[N+](C)(C)C)C[C@H]1O	inactive	inactive	inactive	inactive		inactive	inactive	inactive	inactive	inactive	inactive							
C[C@]12N[C@H](Cc3ccccc31)c1ccccc12	inactive	inactive	inactive	inactive			inactive	inactive	inactive	inactive	inactive							

Reference: PubChem BioAssay (NCATS)
